Calls of active or inactive are those of the source. Rule for the calls: active = hit-call score of the fitted dose curve at least 0.9, where 1 is the maximum; inactive = score below 0.9.
Legend:
Conditions in all cases: mRNA level, 48 h; actives raise or lower the signal
HGF (gene 3082) = assay: LTEA_HepaRG_HGF: Life Technologies and Expression Analysis (LTEA) Assay for Hepatocyte Growth Facto (HGF) using HepaRG (AID 2283505)
How it was run: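 Differentiated HepaRG cells in serum-free induction medium exposed 48 h in duplicate, 8 half-log concentrations from 100 uM in 0.5% DMSO. HGF mRNA by qRT-PCR, normalised to ACTB, GAPDH, POLR2A; bidirectional fitting.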

[1] = read-out: Insulin Like Growth Factor 1 (IGF1), IGF1 (gene 3479); assay: LTEA_HepaRG_IGF1: Life Technologies and Expression Analysis (LTEA) Assay for Insulin Like Growth Factor 1 (IGF1) using HepaRG (AID 2283506)
How it was run: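 Differentiated human HepaRG cells were dosed for 48 h in serum-free induction medium with 0.5% DMSO, eight half-log concentrations up to 100 uM, in duplicate. IGF1 mRNA was quantified by qRT-PCR normalized to ACTB, GAPDH, POLR2A; bidirectional fitting versus DMSO.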

[2] = read-out: Intercellular Adhesion Molecule 1 (ICAM1), ICAM1 (gene 3383); assay: LTEA_HepaRG_ICAM1: Life Technologies and Expression Analysis (LTEA) Assay for Intercellular Adhesion Molecule 1 (ICAM1) using HepaRG (AID 2283507)
How it was run: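 Differentiated human HepaRG cells in serum-free induction medium exposed 48 h in duplicate to 8 half-log concentrations (top 100 uM, 0.5% DMSO). ICAM1 mRNA quantified by TaqMan qRT-PCR, normalized to ACTB, GAPDH and POLR2A; bidirectional fitting versus DMSO.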

[3] = read-out: Insulin-like growth factor-binding protein 1 (IGFBP1), IGFBP1 (gene 3484); assay: LTEA_HepaRG_IGFBP1: Life Technologies and Expression Analysis (LTEA) Assay for Insulin-like growth factor-binding protein 1 (IGFBP1) using HepaRG (AID 2283508)
How it was run: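 HepaRG cells, plated 48 h then switched to serum-free induction medium, exposed in duplicate for 48 h to 8-point half-log series from 100 uM in 0.5% DMSO. mRNA measured by qRT-PCR, normalized to ACTB/GAPDH/POLR2A; bidirectional fit versus DMSO.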

[4] = read-out: Interleukin 6 (IL6), IL6 (gene 3569); assay: LTEA_HepaRG_IL6: Life Technologies and Expression Analysis (LTEA) Assay for Interleukin 6 (IL6) using HepaRG (AID 2283509)
How it was run: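 Differentiated human HepaRG cells, plated 48 h then switched to serum-free induction medium, were exposed in duplicate for 48 h to eight half-log concentrations up to 100 uM in 0.5% DMSO. IL6 mRNA measured by qRT-PCR, normalized to ACTB/GAPDH/POLR2A.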

[5] = read-out: Interleukin 6 Receptor (IL6R), IL6R (gene 3570); assay: LTEA_HepaRG_IL6R: Life Technologies and Expression Analysis (LTEA) Assay for Interleukin 6 Receptor (IL6R) using HepaRG (AID 2283510);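 for AC50: TaqMan qRT-PCR signal normalized to ACTB GAPDH and POLR2A housekeeping genes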
How it was run: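 Differentiated human HepaRG cells, plated 48 h then switched to serum-free induction medium, were dosed in duplicate for 48 h at eight half-log concentrations up to 100 uM in 0.5% DMSO. IL6R mRNA quantified by qRT-PCR, normalized to ACTB/GAPDH/POLR2A; bidirectional fit versus DMSO.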

[6] = read-out: Potassium channel subfamily K member 1 (KCNK1), KCNK1 (gene 3775); assay: LTEA_HepaRG_KCNK1: Life Technologies and Expression Analysis (LTEA) Assay for Potassium channel subfamily K member 1 (KCNK1) using HepaRG (AID 2283511)
How it was run: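 Differentiated human HepaRG cells in serum-free induction medium were exposed in duplicate for 48 h to 8 half-log concentrations up to 100 uM in 0.5% DMSO. KCNK1 mRNA was measured by TaqMan qRT-PCR, normalized to ACTB, GAPDH and POLR2A, and fitted bidirectionally versus DMSO.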

[7] = read-out: Keratin 19 (KRT19), KRT19 (gene 3880); assay: LTEA_HepaRG_KRT19: Life Technologies and Expression Analysis (LTEA) Assay for Keratin 19 (KRT19) using HepaRG (AID 2283512)
How it was run: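 Differentiated HepaRG cells in serum-free induction medium, exposed 48 h in duplicate to 8 half-log concentrations up to 100 uM in 0.5% DMSO. KRT19 mRNA by qRT-PCR, normalized to ACTB, GAPDH, POLR2A; bidirectional fit vs DMSO.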

[8] = read-out: JUN Transcription Factor, JUN (gene 3725); assay: LTEA_HepaRG_JUN: Life Technologies and Expression Analysis (LTEA) Assay for JUN Transcription Factor using HepaRG (AID 2283513)
How it was run: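 Differentiated HepaRG cells were exposed to chemicals for 48 h in serum-free induction medium, 8 concentrations from 100 uM in half-log steps, 0.5% DMSO vehicle, in duplicate. JUN mRNA was quantified by TaqMan qRT-PCR, normalized to ACTB, GAPDH, POLR2A.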

Measured: AC50

O=C1CCC(C2CCCCC2)CC1
inactive: all assays above

c1ccc(C[n+]2cccc3ccccc32)cc1
active: [1] 20.7 µM | [3] 34.6 µM | [5] 50 µM | [7] 28.6 µM
inactive: HGF (gene 3082) | [6] | [8]

CCN(Cc1cccc(S(=O)(=O)O)c1)c1ccc(C(=C2C=CC(=[N+](CC)Cc3cccc(S(=O)(=O)O)c3)C=C2)c2ccccc2S(=O)(=O)[O-])cc1
inactive: all assays above

CCCCCCCCOC(=O)c1cc(O)c(O)c(O)c1
active: [4] 50 µM | [7] 27.1 µM
not listed: [2]
inactive: all other assays above

Clc1ccccc1C(c1ccccc1)(c1ccccc1)n1ccnc1
inactive: [6]
active: HGF (gene 3082) 26.7 µM | [3] 16.7 µM | [4] 88.6 µM | [5] 93 µM | [7] 20.2 µM | [8] 66 µM

CC[C@H](NC(=O)c1cc(F)ccc1NS(=O)(=O)c1cccc2cccnc12)c1ccccc1
active: [5] 38.6 µM
not listed: [1] | [2]
inactive: all other assays above

NCc1cccc(C2CCN(C(=O)c3ccc(C#Cc4ccccc4F)o3)CC2)c1
active: HGF (gene 3082) 79.5 µM | [5] 82.5 µM | [7] 9.92 µM
inactive: all other assays above

CCCCCCCCCCCCO
inactive: all assays above

Oc1ccccc1
not listed: [1] | [2]
inactive: all other assays above

Cc1occc1C(=O)Nc1ccc(C(=O)N2CCC(F)(F)/C(=C\C(=O)N3CCC(N4CCCCC4)CC3)c3ccccc32)cc1
inactive: HGF (gene 3082) | [6] | [8]
active: [3] 46.1 µM | [4] 51.9 µM | [5] 27.5 µM | [7] 49.6 µM

Cc1ccc2oc(CN(Cc3ccccc3)C(=O)Nc3c(F)cc(F)cc3F)c(-c3ccc(Cl)cc3)c2c1
active: [3] 70.8 µM
not listed: [1]
inactive: all other assays above

CC(C)(C)c1csc(-c2cc3cc(OCc4ccccc4CC(=O)O)ccc3o2)n1
inactive: HGF (gene 3082) | [6] | [7]
active: [3] 32.2 µM | [4] 81.3 µM | [5] 50 µM | [8] 78.9 µM

CC/C(=C(/CC)c1ccc(O)cc1)c1ccc(O)cc1
inactive: [2] | [6]
active: HGF (gene 3082) 23.6 µM | [3] 66.6 µM | [4] 93 µM | [5] 78.5 µM | [7] 9.92 µM | [8] 79.2 µM

CC(=O)N1CCN(c2ccc(OC[C@H]3CO[C@](Cn4ccnc4)(c4ccc(Cl)cc4Cl)O3)cc2)CC1
active: [3] 15.1 µM | [4] 31.2 µM | [5] 13.9 µM | [7] 12.2 µM | [8] 50 µM

COc1cc(C(=O)NC2CCN(C)CC2)ccc1Nc1ncc2c(n1)N(C1CCCC1)CC(F)(F)C(=O)N2C
active: [1] 3.45 µM | [2] 83.7 µM | [3] 23.3 µM | [4] 25.2 µM | [5] 86.4 µM | [7] 12.3 µM | [8] 25.9 µM
inactive: HGF (gene 3082) | [6]

Cc1c2ccccc2c(C)c2c1ccc1ccccc12
inactive: [6] | [8]
active: HGF (gene 3082) 63.3 µM | [3] 70.3 µM | [4] 83 µM | [5] 13.5 µM | [7] 13.3 µM

O=C(O)Cn1c(=O)n(Cc2ccc(Br)cc2F)c(=O)c2ccc(Cl)cc21
active: [7] 50 µM
not listed: [1]
inactive: all other assays above

CCN(CC)C(=O)c1cc(S(=O)(=O)Cc2ccccc2)c(N2CCC(c3ccccc3)CC2)cc1N(CC)CCN(C)C
active: [3] 32.2 µM | [4] 36.3 µM | [8] 30.4 µM
not listed: [2]
inactive: all other assays above

NC(=O)c1nc(-c2cccc(-c3cc(F)ccc3OCC(F)(F)C(F)(F)F)c2)n[nH]1
active: HGF (gene 3082) 77.2 µM | [3] 78.1 µM | [4] 78.6 µM | [7] 12.1 µM | [8] 79 µM
inactive: [5] | [6]

CC(C)(c1cc(Br)c(O)c(Br)c1)c1cc(Br)c(O)c(Br)c1
inactive: HGF (gene 3082) | [5] | [6] | [7]
active: [1] 77 µM | [2] 74.5 µM | [3] 69.1 µM | [4] 75.5 µM | [8] 94.7 µM

Cc1oc2c(NC(=O)c3c(Cl)cccc3Cl)cccc2c1C(C)(C)O
inactive: [8]
active: HGF (gene 3082) 85.7 µM | [3] 37.8 µM | [4] 66.2 µM | [5] 23.8 µM | [6] 43.6 µM | [7] 50 µM

Clc1cc(Cl)c2c(c1)N=C1CCCCCN1C2
active: [3] 15.5 µM
not listed: [1] | [2]
inactive: all other assays above

O=C(OCCCCCCOC(=O)c1ccccc1)c1ccccc1
not listed: [1]
inactive: all other assays above

CN1C(=O)N(c2ccccc2Br)Cc2cnc(Nc3ccc4c(c3)OCC(CO)O4)nc21 (stereo unspecified)
active: [1] 32.7 µM | [3] 62.3 µM | [4] 11.6 µM | [7] 6.5 µM | [8] 12.1 µM
inactive: HGF (gene 3082) | [5] | [6]

CC(C)(O)c1ccc(CNC(=O)c2cccnc2Oc2ccc3nonc3c2)cc1
active: [1] 22.7 µM
inactive: all other assays above

O=C(Nc1ccc(Cl)cc1)Nc1ccc(Cl)c(Cl)c1
inactive: [5]
active: HGF (gene 3082) 50 µM | [3] 27.7 µM | [4] 23.3 µM | [6] 29 µM | [7] 14.6 µM | [8] 22.8 µM

CCCCCCCCCCCO
not listed: [1]
inactive: all other assays above

OCCO
inactive: all assays above

Cc1cn([C@H]2C[C@H](N=[N+]=[N-])[C@@H](CO)O2)c(=O)[nH]c1=O
inactive: all assays above

O=C=NCCCCCCN=C=O
not listed: [1]
inactive: all other assays above

CCCCCCCCCC(=O)O
inactive: all assays above

Cc1cc2c(cc1C(F)(F)F)N(C(=O)Nc1ccc(Oc3cccnc3C)nc1)CC2
not listed: [1]
inactive: all other assays above

O=c1ccc2ccccc2o1
not listed: [2]
inactive: all other assays above

COCC(C)OCC(C)OCC(C)O (stereo unspecified)
not listed: [1]
inactive: all other assays above

Oc1ccc2ccccc2c1
not listed: [1] | [2]
inactive: all other assays above

CCCCCCCCCCCC[N+](C)(C)C
active: HGF (gene 3082) 90.1 µM | [1] 77.5 µM | [3] 84.2 µM | [4] 77.8 µM | [6] 64.7 µM | [7] 50 µM | [8] 82.8 µM
inactive: [5]

CCCOC(=O)c1cc(O)c(O)c(O)c1
active: [1] 11.4 µM
not listed: [2]
inactive: all other assays above
